Results published in publication PMC4336329 (PLoS ONE, 2015).
Hit rate of the full screen: of about 310,000 compounds, about 14,000 (4.5%) showed an effect of 50% or more. Effects have a minus sign here. The entries come from a sample that favours strong results as a whole.

target: human ether-à-go-go-related gene (hERG) potassium channel (human, UniProt Q12809); test: primary screen, population patch clamp on CHO cells stably expressing hERG; higher = less effect of the substance
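Note: peak tail current of the secondary pulse compared with the same well before compound.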

Chain of human ether-à-go-go-related gene (hERG) potassium channel (Q12809 whole entry, looked up): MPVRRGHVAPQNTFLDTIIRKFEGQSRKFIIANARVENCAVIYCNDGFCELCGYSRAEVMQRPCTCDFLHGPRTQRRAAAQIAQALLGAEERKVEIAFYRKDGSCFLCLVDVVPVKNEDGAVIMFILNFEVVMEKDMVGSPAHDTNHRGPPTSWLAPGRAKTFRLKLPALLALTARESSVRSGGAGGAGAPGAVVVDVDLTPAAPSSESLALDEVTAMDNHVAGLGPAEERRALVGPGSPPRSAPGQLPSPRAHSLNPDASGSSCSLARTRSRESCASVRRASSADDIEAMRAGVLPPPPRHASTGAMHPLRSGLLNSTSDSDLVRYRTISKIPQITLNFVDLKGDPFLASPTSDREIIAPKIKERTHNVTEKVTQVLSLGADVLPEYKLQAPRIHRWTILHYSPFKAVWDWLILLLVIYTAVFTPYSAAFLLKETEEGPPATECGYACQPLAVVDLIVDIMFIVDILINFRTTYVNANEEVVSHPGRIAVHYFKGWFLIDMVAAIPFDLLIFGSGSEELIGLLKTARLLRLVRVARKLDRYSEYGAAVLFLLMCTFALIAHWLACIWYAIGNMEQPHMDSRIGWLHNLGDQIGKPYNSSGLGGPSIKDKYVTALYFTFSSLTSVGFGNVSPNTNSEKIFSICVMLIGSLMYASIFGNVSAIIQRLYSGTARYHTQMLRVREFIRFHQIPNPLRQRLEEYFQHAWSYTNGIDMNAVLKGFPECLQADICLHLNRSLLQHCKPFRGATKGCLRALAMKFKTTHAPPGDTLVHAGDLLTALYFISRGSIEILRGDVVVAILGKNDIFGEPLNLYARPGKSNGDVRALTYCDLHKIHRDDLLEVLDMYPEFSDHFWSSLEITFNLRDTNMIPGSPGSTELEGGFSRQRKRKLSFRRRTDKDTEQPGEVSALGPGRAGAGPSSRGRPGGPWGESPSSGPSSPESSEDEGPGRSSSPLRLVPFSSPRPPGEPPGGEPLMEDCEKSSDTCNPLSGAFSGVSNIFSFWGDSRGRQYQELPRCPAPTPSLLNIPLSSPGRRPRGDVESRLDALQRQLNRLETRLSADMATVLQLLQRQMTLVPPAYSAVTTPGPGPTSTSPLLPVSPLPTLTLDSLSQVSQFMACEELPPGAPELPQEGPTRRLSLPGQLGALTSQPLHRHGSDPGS

Row | SMILES | hERG current change (%, negative = inhibition) at 10uM
1 | CN1CCN(C(CNS(=O)(=O)c2ccc(F)cc2)c2cccnc2)CC1 (stereo not drawn) | -7.43%
2 | Cn1c(SCc2cnc(-c3ccccc3)s2)nnc1C1COc2ccccc2O1 (stereo not drawn) | -1.06%
3 | CN1N=C(C(=O)N2CCc3c([nH]c4ccccc34)C2c2c(F)cccc2Cl)CCC1=O (stereo not drawn) | -97.3%
4 | C=CCN1CC(c2nc3ccccc3n2Cc2cccc3ccccc23)CC1=O (stereo not drawn) | -24.2%
5 | CCCCN(CCCC)CCCNC(=O)C1CC(c2ccc(C(F)(F)F)cc2)=NO1 (stereo not drawn) | -72.3%
6 | COc1cccc(C(=O)NCc2ccc3c(c2)cc(C)n3C)c1 | 17%
7 | O=C(O)c1cccc(-n2c(-c3cnccn3)n[nH]c2=S)c1 | 20.4%
8 | COc1ccc(OCc2cc(C(=O)N3CCC(OC)CC3)no2)c2ccccc12 | 14.4%
9 | COc1cc(/C=N/Nc2nc3ccccc3[nH]2)cc(OC)c1O | -55.9%
10 | O=C(CSc1nnnn1-c1cccc2ccccc12)N1CCOCC1 | -25%
11 | Cc1ccc(Oc2nc3ccccc3n3cccc23)cc1 | -10.1%
12 | COc1ccc(/C=N/n2cnc3c([nH]c4ccc(F)cc43)c2=O)cc1CSc1ccccn1 | 20.6%
13 | CCNC(=S)N(CCc1ccccc1C)Cc1cc2cc(OC)c(OC)cc2[nH]c1=O | -22.3%
14 | COc1ccc(S(=O)(=O)NCC(=O)N(CC(=O)NCc2ccccc2)Cc2ccco2)cc1 | -17%
15 | O=[N+]([O-])c1ccccc1CSc1nnc2ccccn12 | -0.991%
16 | Cc1ccc2c(c1)N(CC(=O)N1CCCc3ccccc31)C(=O)CO2 | -8.16%
17 | O=C(Cn1cccc1C(=O)c1ccccc1)NCCN1CCOCC1 | -2.26%
18 | COc1ccc2nc(Nc3nc4cc5c(cc4s3)OCO5)sc2c1 | 6.67%
19 | COc1ccccc1N1CCN(Cc2ccccc2F)CC1 | -17.6%
20 | CCn1c(SCC(=O)NC(=O)c2ccccc2OC)nc2ccccc21 | -70.8%
21 | CCOC(=O)c1c(-c2ccccc2)csc1NC(=O)c1cc(S(=O)(=O)N2CCOCC2)ccc1C | 2.23%
22 | CC(C)[C@H](NC(=O)c1ccco1)C(=O)OCC(=O)NC12CC3CC(CC(C3)C1)C2 | -18.7%
23 | CC(Oc1ccccc1)C(=O)NC1CCN(Cc2ccccc2)CC1 (stereo not drawn) | -26.8%
24 | CC(C)C(=O)N1CCN(c2nc(-c3ccc(Cl)cc3)cs2)CC1 | -82.5%
25 | O=C(CCC(=O)N(CC(=O)NC1CCCC1)Cc1ccccc1Cl)Nc1nccs1 | -16.1%
26 | COc1ccc(CCC(=O)OCC(=O)Nc2sccc2C(N)=O)cc1 | -5.4%
27 | CS(=O)(=O)Nc1ccc(C2=NN(S(C)(=O)=O)C(c3ccccc3)C2)cc1 (stereo not drawn) | -73.6%
